# In article PMC11062922 (Nature Chemical Biology, 2023):
# Where two headings read alike, the source gives them in different places.
# Experiments:
# Design in all cases: species or system human, MV4-11 + K-562 + COLO205 + SK-N-BE2 + OVCAR-8
# MAPK10 = settings: read-out: apparent Kd, n = 1
# MAPK11 = settings: read-out: apparent Kd, n = 1
# MAPK14 = settings: read-out: apparent Kd, n = 1
# MAPK8 = settings: read-out: apparent Kd; compound concentrations:100 nM and 1000 nM (sheet 'Samples'); n = 1
# MAPK9 = settings: read-out: apparent Kd; compound concentrations:100 nM and 1000 nM (sheet 'Samples'); n = 1
# NLK = settings: read-out: apparent Kd; compound concentrations:100 nM and 1000 nM (sheet 'Samples'); n = 1
# PIP4K2C = settings: read-out: apparent Kd; compound concentrations:100 nM and 1000 nM (sheet 'Samples'); n = 1
# MAP2K1 = settings: read-out: apparent Kd; compound concentrations: 100 nM and 1000 nM (sheet 'Samples'), CATDS: 0.27931983910668101; n = 1
# RET = settings: read-out: apparent Kd; compound concentrations: 100 nM and 1000 nM (sheet 'Samples'), CATDS: 0.41481657466373201; n = 1
# MAP2K5 = settings: read-out: apparent Kd; compound concentrations:100 nM and 1000 nM (sheet 'Samples'); n = 1
# RIPK2 = settings: read-out: apparent Kd; compound concentrations:100 nM and 1000 nM (sheet 'Samples'); n = 1
# MAPKAPK2 = settings: read-out: apparent Kd, n = 1
# MCM5 = settings: read-out: apparent Kd; compound concentrations:100 nM and 1000 nM (sheet 'Samples'); n = 1
# TNIK = settings: read-out: apparent Kd; compound concentrations:100 nM and 1000 nM (sheet 'Samples'); n = 1
# NQO2 = settings: read-out: apparent Kd, n = 1
# PIK3C3 = settings: read-out: apparent Kd; compound concentrations:100 nM and 1000 nM (sheet 'Samples'); n = 1
# STK16 = settings: read-out: apparent Kd; compound concentrations:100 nM and 1000 nM (sheet 'Samples'); n = 1
# NQO1 = settings: read-out: apparent Kd; compound concentrations: 100 nM and 1000 nM (sheet 'Samples'), CATDS: 0.21043150555446399; n = 1
# TGFBR1 = settings: read-out: apparent Kd; compound concentrations:100 nM and 1000 nM (sheet 'Samples'); n = 1
# TGFBR2 = settings: read-out: apparent Kd; compound concentrations:100 nM and 1000 nM (sheet 'Samples'); n = 1
# [1] = compound concentrations:100 nM and 1000 nM (sheet 'Samples')
# [2] = compound concentrations: 100 nM and 1000 nM (sheet 'Samples'), CATDS: 1
structure (smiles),measurement,setting,value
CS(=O)(=O)CCCn1c(=O)c(Oc2ccc(F)cc2F)cc2cnc(NC3CCOCC3)nc21 [RO5033700-000],potency estimated from few doses,MAPK10; [1],0.0939 µM
same,potency estimated from few doses,MAPK11; [1],0.63 µM
same,potency estimated from few doses,MAPK14; [1],0.0077 µM
same,potency estimated from few doses,MAPK8,0.466 µM
same,potency estimated from few doses,MAPK9,0.11 µM
same,potency estimated from few doses,NLK,0.202 µM
same,potency estimated from few doses,PIP4K2C,0.796 µM
Fc1ccc(Nc2nccc(-c3c(-c4ccc(Cl)cc4)nn4ncccc34)n2)cc1F [GW829058X],potency estimated from few doses,"MAPK10; compound concentrations: 100 nM and 1000 nM (sheet 'Samples'), CATDS: 0.57984182911323701",0.726 µM
same,potency estimated from few doses,"MAPK14; compound concentrations: 100 nM and 1000 nM (sheet 'Samples'), CATDS: 0.43948476052302998",1.28 µM
COc1cc2c(Nc3cccc(NC(=O)c4ccccc4)c3)ncnc2cc1OCCCN1CCOCC1 [GSK223810A],potency estimated from few doses,MAP2K1,2.31 µM
same,potency estimated from few doses,"MAPK11; compound concentrations: 100 nM and 1000 nM (sheet 'Samples'), CATDS: 0.33231746948784902",1.55 µM
same,potency estimated from few doses,RET,1.03 µM
CC(C)Nc1ncc2cc(Oc3ccc(F)cc3F)c(=O)n(C)c2n1.Cl [RO3309180-001],potency estimated from few doses,MAPK10; [1],0.0685 µM
same,potency estimated from few doses,MAPK11; [1],0.439 µM
same,potency estimated from few doses,MAPK14; [1],0.0099 µM
same,potency estimated from few doses,MAPK8,1.08 µM
same,potency estimated from few doses,MAPK9,0.369 µM
same,potency estimated from few doses,NLK,1.49 µM
same,potency estimated from few doses,PIP4K2C,2.1 µM
CN(C)c1cc2c(Nc3ccc4c(cnn4Cc4ccccc4)c3)ncnc2cn1 [GW282974X],potency estimated from few doses,MAP2K5,1.47 µM
same,potency estimated from few doses,RIPK2,0.989 µM
O=c1[nH]c2nc(NC3CCOCC3)ncc2cc1Oc1ccc(F)cc1F [RO3310867-000],potency estimated from few doses,MAPK10; [1],0.15 µM
same,potency estimated from few doses,MAPK11; [1],0.655 µM
same,potency estimated from few doses,"MAPK14; compound concentrations: 100 nM and 1000 nM (sheet 'Samples'), CATDS: 0.37744016768512201",0.00996 µM
same,potency estimated from few doses,MAPK8,0.554 µM
same,potency estimated from few doses,MAPK9,0.0984 µM
same,potency estimated from few doses,MAPKAPK2; [1],0.00598 µM
same,potency estimated from few doses,PIP4K2C,0.781 µM
COc1cccc(-c2ccc3c(NC(=O)C4CC4)n[nH]c3n2)c1 [SB-710903],potency estimated from few doses,MCM5,2.02 µM
same,potency estimated from few doses,NLK,1.9 µM
same,potency estimated from few doses,TNIK,1.64 µM
CCn1c(-c2nonc2N)nc2ccc(F)cc21 [GW785404X],potency estimated from few doses,NQO2; [2],0.339 µM
Nc1n[nH]c2ncc(-c3ccccc3)cc12 [SB-517081_KCGS],potency estimated from few doses,MAPK14; [1],1.59 µM
same,potency estimated from few doses,PIK3C3,1.32 µM
same,potency estimated from few doses,STK16,1.63 µM
CCS(=O)(=O)c1ccc(OC)c(Nc2nccc(-c3c(-c4cccc(NC(=O)c5c(F)cccc5F)c4)nn4ncccc34)n2)c1 [GSK326180A],potency estimated from few doses,MAPKAPK2; [2],1.39 µM
C[C@@H](CS(C)(=O)=O)Nc1ncc2cc(Oc3ccc(F)cc3F)c(=O)n(C)c2n1 [RO5044198-000],potency estimated from few doses,"MAPK14; compound concentrations: 100 nM and 1000 nM (sheet 'Samples'), CATDS: 0.48313667011563999",0.0884 µM
same,potency estimated from few doses,"MAPKAPK2; compound concentrations: 100 nM and 1000 nM (sheet 'Samples'), CATDS: 0.45912582310815703",0.0974 µM
same,potency estimated from few doses,NQO1,1.41 µM
Cc1ccc(-c2cc(-c3c[nH]nc3-c3ccccn3)ccn2)cc1 [GW684088X],potency estimated from few doses,NQO2; [1],0.741 µM
same,potency estimated from few doses,TGFBR1,0.49 µM
same,potency estimated from few doses,TGFBR2,2.23 µM
